{"source": "paper PMC7862700", "about": "“An all-to-all approach to the identification of sequence-specific readers for epigenetic DNA modifications on cytosine”", "data": [{"target": "T1, ELF3 (Homo sapiens, UniProt P78545 1-371)", "T1 sequence": "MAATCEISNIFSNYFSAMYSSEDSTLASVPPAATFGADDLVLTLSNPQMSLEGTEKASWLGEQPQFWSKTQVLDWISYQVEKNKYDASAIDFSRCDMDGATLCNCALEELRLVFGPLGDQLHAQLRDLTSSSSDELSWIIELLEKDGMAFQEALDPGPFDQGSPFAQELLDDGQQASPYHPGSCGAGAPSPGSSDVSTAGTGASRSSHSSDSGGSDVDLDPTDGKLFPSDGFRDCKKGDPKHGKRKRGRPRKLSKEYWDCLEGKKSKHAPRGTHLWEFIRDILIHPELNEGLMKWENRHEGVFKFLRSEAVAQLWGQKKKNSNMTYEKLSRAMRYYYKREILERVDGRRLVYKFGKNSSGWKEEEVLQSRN", "assay": "DAPPL (digital affinity profiling via proximity ligation, sequencing); 10 mM Tris-HCl pH 7.5, 50 mM NaCl, 1 mM DTT, 4% glycerol, room temperature, 30 min; GST-TFs on glutathione beads, 16-mer random dsDNA library, 0.1% formaldehyde crosslink after washing; high values mean tight binding", "details": "protein: recombinant; tags: N-terminal GST; dsDNA, one strand shown", "method_in_brief": "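Sequencing on an Illumina NextSeq500 followed washing, crosslinking with 0.1% formaldehyde, proximity ligation (BsaI/T4 ligase, 1 h, 37 °C) and PCR amplification of pools that had been incubated for 30 min at room temperature with 200 nmole of a random double-stranded 16-mer DNA library in Tris/NaCl/DTT/glycerol buffer. Each pool held DNA-barcoded human transcription factors, expressed in yeast as GST fusions and captured on glutathione beads, plus a tag-only sample. Binding signal is a hexamer's read frequency for a factor divided by its frequency in the tag-only sample.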", "values": [{"sequence": "ATTGAT", "binding signal": "1.22 fold enrichment (6-mer frequency, TF over GST control)"}, {"sequence": "CATCTA", "binding signal": "1.33 fold enrichment (6-mer frequency, TF over GST control)"}, {"sequence": "CTGATT", "binding signal": "1.12 fold enrichment (6-mer frequency, TF over GST control)"}, {"sequence": "CGAATA", "binding signal": "1.07 fold enrichment (6-mer frequency, TF over GST control)"}, {"sequence": "AAGAAA", "binding signal": "1.23 fold enrichment (6-mer frequency, TF over GST control)"}, {"sequence": "AGTATT", "binding signal": "1.17 fold enrichment (6-mer frequency, TF over GST control)"}, {"sequence": "TAAATG", "binding signal": "1.34 fold enrichment (6-mer frequency, TF over GST control)"}, {"sequence": "TTTTGT", "binding signal": "1.43 fold enrichment (6-mer frequency, TF over GST control)"}, {"sequence": "TCTGCT", "binding signal": "1.11 fold enrichment (6-mer frequency, TF over GST control)"}, {"sequence": "TTGAAA", "binding signal": "1.13 fold enrichment (6-mer frequency, TF over GST control)"}, {"sequence": "ACAATA", "binding signal": "1.33 fold enrichment (6-mer frequency, TF over GST control)"}, {"sequence": "CCTAAG", "binding signal": "1.09 fold enrichment (6-mer frequency, TF over GST control)"}, {"sequence": "CTCAAT", "binding signal": "1.22 fold enrichment (6-mer frequency, TF over GST control)"}, {"sequence": "TACATA", "binding signal": "1.18 fold enrichment (6-mer frequency, TF over GST control)"}, {"sequence": "TATTTT", "binding signal": "1.36 fold enrichment (6-mer frequency, TF over GST control)"}, {"sequence": "TTAATG", "binding signal": "1.21 fold enrichment (6-mer frequency, TF over GST control)"}, {"sequence": "ATCGAT", "binding signal": "1.19 fold enrichment (6-mer frequency, TF over GST control)"}, {"sequence": "TCCATT", "binding signal": "1.27 fold enrichment (6-mer frequency, TF over GST control)"}, {"sequence": "CGTTAA", "binding signal": "1.27 fold enrichment (6-mer frequency, TF over GST control)"}, {"sequence": "TCTAGC", "binding signal": "1.32 fold enrichment (6-mer frequency, TF over GST control)"}, {"sequence": "ATGCTA", "binding signal": "1.29 fold enrichment (6-mer frequency, TF over GST control)"}, {"sequence": "TTATGT", "binding signal": "1.41 fold enrichment (6-mer frequency, TF over GST control)"}, {"sequence": "TCTTGA", "binding signal": "1.19 fold enrichment (6-mer frequency, TF over GST control)"}, {"sequence": "ATGCTT", "binding signal": "1.35 fold enrichment (6-mer frequency, TF over GST control)"}, {"sequence": "CATCCT", "binding signal": "1.59 fold enrichment (6-mer frequency, TF over GST control)"}, {"sequence": "ACTGAT", "binding signal": "1.21 fold enrichment (6-mer frequency, TF over GST control)"}, {"sequence": "TTACTC", "binding signal": "1.43 fold enrichment (6-mer frequency, TF over GST control)"}, {"sequence": "TTGCCC", "binding signal": "1.33 fold enrichment (6-mer frequency, TF over GST control)"}, {"sequence": "ACGTCC", "binding signal": "1.39 fold enrichment (6-mer frequency, TF over GST control)"}, {"sequence": "AATGTT", "binding signal": "1.51 fold enrichment (6-mer frequency, TF over GST control)"}, {"sequence": "AATAGT", "binding signal": "1.26 fold enrichment (6-mer frequency, TF over GST control)"}, {"sequence": "CCAATC", "binding signal": "1.11 fold enrichment (6-mer frequency, TF over GST control)"}, {"sequence": "GTATCC", "binding signal": "1.69 fold enrichment (6-mer frequency, TF over GST control)"}, {"sequence": "ACAATT", "binding signal": "1.35 fold enrichment (6-mer frequency, TF over GST control)"}, {"sequence": "TTCTTT", "binding signal": "1.28 fold enrichment (6-mer frequency, TF over GST control)"}, {"sequence": "TAAAAC", "binding signal": "1.14 fold enrichment (6-mer frequency, TF over GST control)"}, {"sequence": "TCCTTC", "binding signal": "1.85 fold enrichment (6-mer frequency, TF over GST control)"}, {"sequence": "TTCGTA", "binding signal": "1.53 fold enrichment (6-mer frequency, TF over GST control)"}, {"sequence": "TAGCTA", "binding signal": "1.17 fold enrichment (6-mer frequency, TF over GST control)"}, {"sequence": "TATTTG", "binding signal": "1.45 fold enrichment (6-mer frequency, TF over GST control)"}]}]}
